Experimental data as given in PubChem BioAssay AID1578 (Sanford-Burnham Center for Chemical Genomics, 2009).
Out of some 290,000 compounds screened, about 3,000 (1%) were called active. Only a selection was taken, and actives are over-represented in it overall. Unmarked numbers belong to inactive results. No stated cut-off is given here; in the data, active means inhibition mostly above about 36% (no sharp cut-off); inactive means mostly below about 34%.

Assay: NOD1 signaling inhibitors, primary screen, cell-based, luminescence, uHTS (AID 1578);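 further: HEK-293T reporter cells stimulated with the NOD1 agonist gamma-tri-DAP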
Conditions: NOD1-driven NF-kB luciferase reporter cells, at 4 µM, active compounds read high

| Structure (SMILES) | inhibition |
| --- | --- |
| O=C(c1cccc(S(=O)(=O)N2CCc3ccccc3C2)c1)N1CCN(c2ccc(O)cc2)CC1 | -37.3% |
| O=C(CSc1cccc2cccnc12)N/N=C/c1cccnc1 | 80% (active) |
| Nc1ncnc(NCc2ccccc2)c1[N+](=O)[O-] | 37.6% |
| O=C(Nc1ccc(N2CCCCC2)cc1)c1cccnc1Cl | -28% |
| Cn1c(=S)[nH]c2[nH]c(=O)cnc2c1=O | -2.8% |
| CC12C(=O)N(c3ccccn3)C(=O)C1C1C=CC2C1 (configuration not stated) | 15.9% |
| Cc1[nH]n(-c2ncc(-c3ccc(Cl)cc3)s2)c(=O)c1C(c1ccc(Cl)cc1)C(C#N)C#N (configuration not stated) | 67.3% (active) |
| COC(=O)[C@@]1(Cc2ccc(F)cc2)[C@@H]2[C@@H](CC(=O)[C@H]2CC(=O)C(=O)N(C)C)CN1C(=O)c1ccccc1 | -29.5% |
| O=S(=O)(NCC1CCCO1)c1ccc(-c2ccc(Cl)cc2)cc1 (configuration not stated) | 9.5% |
| Nc1ccc(N=Nc2ccccc2)c2cccnc12 | -3.3% |
| CCc1ccc(CNC(=O)c2ccc(NC(=O)C3=CSCCO3)cc2)cc1 | -44.5% |
| Cc1ccc2nc(NC(=O)c3ccccc3F)sc2c1 | -69.7% |
| COC(=O)Nc1ccc(C)c(NC(=O)OC)c1 | -7.3% |
| COC(=O)CCc1ccc(O)cc1 | -24% |
| CC(C)c1ccc(Nc2nc(Cl)nc(Cl)n2)cc1 | -33% |
| O=[N+]([O-])c1cc(S(=O)(=O)N2CCCC2)ccc1N/N=C1/CCCc2ccccc21 | 13.3% |
| Cc1ccc(-c2noc(C3CCCCC3)n2)cc1 | -58.2% |
| Cc1ccc(S(=O)(=O)c2nc(S(C)(=O)=O)sc2N2CCCCCC2)cc1 | 32.4% |
| COc1ccc(C(=O)/C(C#N)=N/Nc2ccc([N+](=O)[O-])cc2)cc1 | 82.5% (active) |
| CC(=O)c1c(C(C)=O)c(C)n(-c2cccc([N+](=O)[O-])c2)c1C | -27.2% |
| COc1ccc(CSc2nc(C)[nH]c2[N+](=O)[O-])cc1[N+](=O)[O-] | -4.2% |
| O=C(CCN1C(=O)C2CC=C(Cl)CC2C1=O)NC1CCCCC1 (configuration not stated) | -1.2% |
| C=CCSc1nc(C)c(CC=C)c(=O)[nH]1 | -34.6% |
| CC(C)(C)Nc1c([N+](=O)[O-])c(=O)sc2ccccc12 | -30.9% |
| CCC(=O)Nc1sc2c(c1C(=O)N(C)C)CCCCC2 | -18.5% |

| Structure (SMILES) | inhibition |
| --- | --- |
| N#C/C(=C(/O)c1ccc(Br)s1)c1nc2ccccc2[nH]1 | 9.1% |
| O=C(NCCCCc1ccccc1)Nc1ccc(F)cc1 | -30.8% |
| COc1ccc(N=C2NN=C(c3ccc4c(c3)OCCO4)CS2)cc1 | -44.7% |
| CC1CCc2c(sc3ncnc(N4CCOCC4)c23)C1 (configuration not stated) | -28.8% |
| CNc1ccc(/C=C2\CSc3ccccc3C2=O)cc1[N+](=O)[O-] | 73.4% (active) |
| COc1ccc(-n2c(Cc3cccn3C)nnc2SCC(=O)Nc2ccccc2OC)cc1 | 55% |
| COc1ccc(C(=O)N/N=C/C(Br)=C/c2ccccc2)cc1 | 26.8% |
| CN(c1ccccc1)S(=O)(=O)c1ccc(Cl)c(C(=O)Nc2nc3ccccc3[nH]2)c1 | 3.8% |
| CC(=O)Nc1ccc(NC(=O)c2ccc(CN3CCc4ccccc4C3)cc2)cc1 | 21.2% |
| Cc1cccc2nc(-c3ccccc3)nc(N3CCC(O)(c4ccc(Cl)cc4)CC3)c12 | -4.5% |
| O=C(CCCNS(=O)(=O)c1cccc2nsnc12)NCc1ccc(Cl)cc1 | -12% |
| O=C(NCCc1ccco1)C(=O)NCC1OCCCN1S(=O)(=O)c1ccc(F)cc1 (configuration not stated) | 10.4% |
| C=CCC(O)(CCN1CCCCC1)c1ccccc1 (configuration not stated) | -19.4% |
| Cc1ccc(Nc2c(-c3ccc(C)o3)nc3cnccn23)cc1 | -9.7% |
| CCOC(=O)C1CCN(S(=O)(=O)c2c(C)noc2C)CC1 | -15.9% |
| Cn1ccs/c1=N\C(=O)Nc1ccccc1 | -7.2% |
| O=C1c2ccccc2C2=Nc3ccccc3SC(c3ccccc3F)C12 (configuration not stated) | 36.8% |
| O=C(NCc1ccco1)Nc1ccc(OC(F)(F)F)cc1 | -6.5% |
| CS(=O)(=O)N1CCN(c2ccccc2NC(=S)NC(=O)c2ccccc2[N+](=O)[O-])CC1 | -7.4% |
| COc1ccccc1-n1cc(-c2ccc(Br)cc2)[nH]c1=S | -0.3% |
| COc1ccccc1CN1CC(C(=O)N(C)CCCn2nc(C)cc2C)CCC1=O (configuration not stated) | -33.8% |
| O=C(Nc1ccc(C(=O)O)cc1)Nc1cccc([N+](=O)[O-])c1 | -12.4% |
| S=C(Nc1ccc(Cl)cc1Cl)NC1CCCCC1 | -5% |
| O=[N+]([O-])c1cccc(-c2nc3ccccc3s/c2=N/O)c1 | 2.3% |
| CN(C)Cc1nc2c([nH]1)c(=O)n(C)c(=O)n2C | 1.7% |

| Structure (SMILES) | inhibition |
| --- | --- |
| CCCNC(=O)CN1C(=O)COc2ccc(S(=O)(=O)N3CCCCCC3)cc21 | -13.3% |
| Cc1c(C(=O)N2CCCC2)sc(NC(=O)c2ccco2)c1C#N | 48.7% (active) |
| C=CCN(C(=O)CSc1nc2[nH]ncc2c(=O)n1-c1ccccc1OC)c1ccccc1 | -29% |
| Cc1ccc(Nc2nc(N)nc(CN3CCCCCC3)n2)c(C)c1 | -23.1% |
| CCOC(=O)N1CCN=C1SCc1ccc(Cl)c(Cl)c1 | -47.1% |
| Cc1cc(OCC(=O)N(C(C)C)C(C)C)ccc1Cl | -6.4% |
| Cc1ccc(/C=C2/SC(=S)N(CCC(=O)N3CCN(c4ccccc4)CC3)C2=O)cc1 | 5.7% |
| Cc1c(CCO)c(=O)[nH]n1S(=O)(=O)c1ccc(F)cc1 | -15.6% |
| CCOC(=O)c1nnn2c1nc(N1CCOCC1)c1ccccc12 | 3.1% |
| O=C(CCCC1=NS(=O)(=O)c2ccccc2N1)Nc1ccccc1 | -7.6% |
| Cc1ccc(C(C)C)c(OCCNC(=O)c2ccccc2O)c1 | -22.6% |
| Clc1ncccc1-c1nnn(-c2ccccc2Br)n1 | -23.5% |
| COc1cc(C(=O)NC2CC(C)(C)NC(C)(C)C2)cc(OC)c1OC | -31.3% |
| CC(=O)N1[C@H](Cc2ccccc2)C=C[C@]1(C)C(=O)NCCN1CCOCC1 | 22.4% |
| OCc1nnn(-c2ccccc2)c1CO | -4.1% |
| O=C(NNC1=C(C(=O)C(F)(F)F)CCC1)c1cccc(Cl)c1 | 83% (active) |
| COc1ccc(-c2cn[nH]c2-c2ccc(OCc3ccc([N+](=O)[O-])cc3)cc2O)cc1 | 91.5% (active) |
| CC1CCc2nc(NC(=O)C3CC3)sc2C1 (configuration not stated) | -43.5% |
| O=[N+]([O-])c1ccc(Nc2ccccc2O)c2nonc12 | -3.2% |
| O=C(CN1CCCN(S(=O)(=O)c2ccc(F)cc2)CC1)Nc1c(Cl)cccc1Cl | -4.7% |
| Fc1ccc(CSc2ncnc3nc[nH]c23)cc1 | -14.8% |
| CNc1ccccc1C(C)(C)c1cc(-c2cccc(Br)c2)no1 | 18.9% |
| COc1ccc(C(=O)NC2CCCc3c2cnn3-c2cccc(C)c2C)o1 (configuration not stated) | 0.8% |
| CCOc1ccc(C(=O)/C=C/c2ccc(OC)c(OC)c2)cc1 | 51.4% |
| CN1C(=O)c2cccc(NC(=O)C3CCCCC3)c2C1=O | -4% |

| Structure (SMILES) | inhibition |
| --- | --- |
| O=C(Nc1nc2ccccc2[nH]1)c1ccc(Br)o1 | -21.2% |
| O=C(Nc1cccc(Cl)c1)Nc1cccc(C(=O)O)c1 | -9.6% |
| CCC1=Nc2cc(C(=O)NCC3CCCO3)ccc2Sc2ccc(Cl)cc21 (configuration not stated) | 1% |
| COc1ccc2nc(NC(=O)c3cccs3)sc2c1 | -15.7% |
| CCOc1ccc(C(=O)Nc2cccc3ncccc23)cc1Cl | 8.8% |
| CC1(C)CC(=O)c2sc(NC(=O)c3ccccc3)nc2C1 | -45.6% |
| CCOC(=O)NNC(=O)CCn1c2c(c3ccccc31)CCCC2 | 55.3% (active) |
| COc1ccccc1NC(=O)C(=O)N/N=C/c1ccc([N+](=O)[O-])s1 | 74.8% (active) |
| Cc1ccc(S(=O)(=O)N[C@@H](Cc2ccccc2)C(=O)CCl)cc1 | 87.7% (active) |
| CC1=C(C)C(=O)C(CCCCC#CCCCC#CCO)=C(C)C1=O | -6.7% |
| O=C(Nc1ccccc1C(F)(F)F)N1CCCCCC1 | -17.1% |
| CCOC(=O)C1=C(N)Oc2cc(O)ccc2C1c1ccc([N+](=O)[O-])cc1 (configuration not stated) | 67.7% (active) |
| CCOC(=O)C1=C(COC(=O)/C=C/c2ccccc2Cl)NC(=O)NC1C (configuration not stated) | -17.4% |
| OCCNc1ncnc2ccc(Br)cc12 | 46.1% |
| Cc1ccc(C(=O)OCC(=O)c2c(N)n(C)c(=O)n(C)c2=O)cc1S(=O)(=O)N1CCCCC1 | -7.4% |
| COc1ccc2cc(CCl)c(Cl)nc2c1 | 70.1% (active) |
| Oc1c(Br)cc(Br)cc1/C=N/NC(=S)N[C@H]1CC2C=CC1C2 (some centres not stated) | 47.8% (active) |
| Cc1cc(-n2c(C)cc(C(=O)CCl)c2C)no1 | 46.4% (active) |
| C[C@@H]1C[C@@H]2OC(=O)[C@]3(C)[C@H]2[C@@H](OC3(C)O)[C@]2(C)C(=O)C=C[C@H]12 (some centres not stated) | -7.5% |
| C=CCNC(=S)NC(=O)c1ccc(C)c(Br)c1 | -4.3% |
| COc1ccccc1N(CC(=O)Nc1ccccc1C)S(C)(=O)=O | -26.9% |
| CCOc1ccc(Cl)cc1CNCCCSc1ncccn1 | 5.6% |
